Experimental data published in PubChem BioAssay (NCI).
The panel holds about 79,000 compounds, 15% with a hit somewhere; the sample as a whole holds those more often. Values without a mark were called inactive. Active and inactive are the calls of the source. Rule as the data show it: active = growth inhibition above about 70%; inactive = the rest.

Legend:
[1] = NCI Yeast Anticancer Drug Screen. Data for the rad50 strain (AID 155);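 also: 0% = growth of vehicle-only cultures of the same strain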; details: S. cerevisiae rad50 strain growth inhibition; at 50.0 µM; active compounds read high
Method in brief: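 Genetically altered yeast (DNA repair pathway); compound treatment; growth inhibition vs vehicle ctrl.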

[2] = NCI Yeast Anticancer Drug Screen. Data for the mec2-1 strain (AID 157); details: S. cerevisiae mec2-1 strain, at 50.0 µM, active compounds read high
Method in brief: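 Yeast mec2-1 mutant treated with compound. Readout: growth inhibition vs vehicle controls.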

[3] = NCI Yeast Anticancer Drug Screen. Data for the sgs1 mgt1 strain (AID 161);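 also: 0% = growth of cultures given vehicle only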; details: S. cerevisiae sgs1 mgt1 strain, at 50.0 µM, active compounds read high
Method in brief: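 Genetically altered yeast, compound exposure, growth inhibition relative to vehicle.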

[4] = NCI Yeast Anticancer Drug Screen. Data for the cln2 rad14 strain (AID 165);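 also: 0% = growth equal to vehicle treated cultures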; details: S. cerevisiae cln2 rad14 strain, at 50.0 µM, active compounds read high
Method in brief: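 cln2 rad14 yeast strain; compound exposure; growth inhibition read vs vehicle controls.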

[5] = NCI Yeast Anticancer Drug Screen. Data for the bub3 strain (AID 167); details: S. cerevisiae bub3 mutant strain, at 50.0 µM, active compounds read high
Method in brief: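 Yeast carrying a defined mutation is treated with each compound, and growth is compared with that of vehicle-exposed cells to give inhibition.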

[6] = NCI Yeast Anticancer Drug Screen. Data for the mlh1 rad18 strain (AID 175); details: S. cerevisiae mlh1 rad18 strain growth inhibition; at 50.0 µM; active compounds read high
Method in brief: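 Yeast w/ defined DNA-repair lesions; compound exposure; growth vs vehicle controls → % inhibition.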

Row | SMILES | growth inhibition [1] | growth inhibition [2] | growth inhibition [3] | growth inhibition [4] | growth inhibition [5] | growth inhibition [6]
1 | NNC(=O)N/N=C1\C(=O)N(c2ccc(Cl)c(Cl)c2)C(=O)C(=O)C1c1nc2ccccc2s1 (stereo unspecified) | 41.4% | 5.95% | 26.9% | 13.3% | 0% | 26.4%
2 | COC(=O)CCc1cccnc1/C=N/O | -26.9% | -31.8% | -11.8% | 4.7% | -11.7% | -17.4%
3 | C(=C\c1cc(CCc2nc3ccccc3[nH]2)[nH]n1)/c1ccccc1 | -4.4% | -16.5% | -12.3% | 22.6% | -4.25% | -15.2%
4 | CCCC1C(C#N)(C#N)C(C#N)=C(N)C1(C)C(C)=O (stereo unspecified) | 3.4% | 6.8% | -18.7% | 0.4% | -23.8% | -34.9%
5 | CCOC(=O)C1OC1(C)CC (stereo unspecified) | 4.1% | 1% | 10.3% | -5.85% | -5.25% | -21.4%
6 | CCCC(=N)OCC | -3.45% | -27.4% | -20.4% | -0.45% | 3.75% | -5.05%
7 | Cc1cc(C)n(-c2nc(-n3nc(C)cc3C)nc(-n3nc(C)cc3C)n2)n1 | -34.2% | -32.2% | -1.7% | -20.6% | -21.1% | -41.5%
8 | NNc1ccc(S(=O)(=O)O)cc1Cl | 8.35% | -14.4% | 3.05% | 4.7% | 15.7% | 2.45%
9 | COc1ccccc1CO | 0.85% | -13.8% | 3.85% | 13.7% | 13.8% | -1.15%
10 | CCCCC(Nc1nncs1)Nc1nncs1 | -8.9% | -18% | 9.85% | 3.7% | 11.3% | 2.6%
11 | COc1ccc(SC/C(=N\NOS(=O)(=O)c2ccc(C)cc2)c2ccccc2)cc1 | 85.1% (active) | 34.1% | 93.3% (active) | 61% | 61% | 87.7% (active)
12 | CN1CCN(P(=O)(c2ccccc2)N2CCN(C)CC2)CC1 | 32.3% | 7.85% | 29.6% | 20.1% | -1.1% | 30.7%
13 | Cc1cccc(C)c1NC(=S)NC(=O)c1cccc(Cl)c1 | -13.6% | -23% | -2.9% | -10.5% | -20.4% | -16.6%
14 | CCCC(=O)Oc1ccc(C(=O)OC)cc1 | 8.4% | -10.8% | -11.9% | -24.8% | -16.4% | 13.3%
15 | CC(C)CC1OCC(C)(C)C(C(C)C)O1 (stereo unspecified) | -8% | -6.1% | -17.4% | 2% | -0.4% | 0.4%
16 | C=C(Cl)COc1ccc(C(=O)c2ccccc2)cc1 | -4.5% | -9% | -6.5% | -64% | -7.25% | -14.9%
17 | Brc1ccc(-c2ccc(Br)cc2)cc1 | -4.45% | -4.35% | 6.25% | -44% | -19.1% | -5.25%
18 | CCOC(=O)CC(=O)c1cc(OC)c(OC)c(OC)c1 | 7.05% | 16.8% | 8.4% | -75% | 39.9% | 20.4%
19 | O=C1CSC2=NC3=C(CSC/C3=C\c3ccccc3)C(c3ccccc3)N12 (stereo unspecified) | 14.4% | 11.5% | 21.2% | 35.8% | 21% | -25.6%
20 | O=C(NCc1ccccc1)C1C2CCC(C2)C1C(=O)NCc1ccccc1 (stereo unspecified) | -0.85% | 50.8% | -1.95% | -2.35% | 22.9% | -6.35%
21 | O=C(Nc1cccc(O)c1)Nc1ccc(Cl)cc1[N+](=O)[O-] | 98.2% (active) | 99.3% (active) | 99.2% (active) | 97.5% (active) | 83% (active) | 97.8% (active)
